High-throughput results as filed in PubChem BioAssay.
GPR151 ag: activates the human receptor GPR151. PathHunter beta-arrestin GPR151 cells, luminescence. activation, % at 11.2 µM. 650,000 compounds, 1% hits. AID 1508602; in the data active = activation above about 4.9%
MITF primary: inhibitors of human MITF | O75030 | inhibition, % at 2.6 µM | AlphaScreen MITF homodimerization, bead proximity signal | 650,000 compounds, 0.91% hits; in the data active = inhibition above about 50%
Target sequence (O75030 whole entry, looked up): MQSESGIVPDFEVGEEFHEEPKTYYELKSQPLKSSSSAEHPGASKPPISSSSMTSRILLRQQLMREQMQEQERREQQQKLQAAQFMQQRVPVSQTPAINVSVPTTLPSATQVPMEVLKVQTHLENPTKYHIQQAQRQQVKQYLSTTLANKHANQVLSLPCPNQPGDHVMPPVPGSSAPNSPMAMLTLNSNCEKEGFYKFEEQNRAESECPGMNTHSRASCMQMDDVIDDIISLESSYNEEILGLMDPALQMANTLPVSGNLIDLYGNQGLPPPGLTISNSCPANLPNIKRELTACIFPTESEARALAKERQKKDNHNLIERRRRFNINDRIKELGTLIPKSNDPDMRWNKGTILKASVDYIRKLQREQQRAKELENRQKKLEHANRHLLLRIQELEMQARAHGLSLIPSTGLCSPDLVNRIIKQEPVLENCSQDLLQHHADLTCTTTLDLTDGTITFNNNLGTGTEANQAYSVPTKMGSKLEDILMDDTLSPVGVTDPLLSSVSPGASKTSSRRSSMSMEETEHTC
FBW7 act: human FBW7 E3 ligase activation, primary screen; Q969H0; AlphaScreen FBW7–phospho-cyclin E peptide binding, activator screen; normalized activity (activation), % at 26.1 µM; 650,000 compounds, 0.13% hits; AID 1259310; in the data active = normalized activity above about 1.9%;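 also: purified mutant Fbw7 with reduced substrate affinity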
TEAD-YAP block: TEAD-YAP interaction inhibition; HEK-TIYL cells, TEAD-Gal4/YAP UAS-luciferase luminescence; inhibition, % at 9.12 µM; 640,000 compounds, 1.4% hits; AID 1259422; in the data active = inhibition above about 32%
GPR151 conf act: confirmation of human GPR151 activators; GPR151 PathHunter beta-arrestin cells, luminescence, 90 min; % of EA-reagent control over plate median; 6,700 tested, under 10 active; AID 1508609; shares compounds with GPR151 ag; activation, % at 11.2 µM;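 active = mean percent activation across replicates above the confirmation screen cutoff of 4.91%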
GPR119 ag: GPR119 activation, counter-screen for GPR151 activators | shares compounds with GPR151 ag | GPR119 PathHunter beta-arrestin cells, luminescence, 90 min; 0 = compound-well median, 100 = enzyme-acceptor control | activation, % at 11.2 µM | 6,700 compounds, 0.3% hits | AID 1508611;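 active = mean percent activation in the counterscreen above 29.09%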;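 also: counterscreen on off-target GPR119 to flag nonselective hits from the GPR151 activator screen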
A number is an active result; - = inactive; . = no result shown; ! = not confirmed by another sample. Compounds with a hit are over-represented: about 3.4% of the library has one in this group of screens.

SMILES	GPR151 ag	MITF primary	FBW7 act	TEAD-YAP block	GPR151 conf act	GPR119 ag
CCOC(=O)c1c(-c2ccccc2)csc1NC(=O)CCN1CCN(C)CC1	-	-	-	-	.	.
CCCOC1CCCN(Cc2c(C(=O)N3CCCN(C)CC3)nc3sccn23)C1 (stereo unspecified)	-	-	-	-	.	.
CCOC(=O)c1cnc2cc(C)nn2c1N	9.4	-	-	-	-	-
COc1ccccc1CNC(=O)c1cnn2c(C)c(Cc3ccc(F)cc3)c(C)nc12	-	-	-	-	.	.
Cc1cc(C(=O)NC(C)C(=O)O)cc(C)c1[N+](=O)[O-] (stereo unspecified)	5.0	-	-	-	-	-
Cc1cc(O)c(C(=O)/C=C/c2ccccc2Br)c(=O)o1	-	-	-	-	.	.
CC1Sc2ccccc2N(Cc2ccc(C(F)(F)F)nc2)C1=O (stereo unspecified)	5.4	-	-	-	-	-
COc1ccc(NC(=O)Cc2ccccc2[N+](=O)[O-])cc1Cl	-	-	-	-	.	.
C=CCn1cnc2c(nnn2-c2cc(C)cc(C)c2)c1=O	9.4	-	-	-	-	-
CCc1nnc(NC(=O)CCCOc2ccccc2C)s1	12	-	-	-	-	-
CC(C)CCn1c(=O)c2sccc2n2c(CCCC(=O)NC3CC3)nnc12	5.0	-	-	-	-	-
CCN(CC)C(=O)C1CCCN(c2ncnc3c2c(-c2ccccc2)cn3-c2ccc(OC)cc2)C1 (stereo unspecified)	-	-	-	-	.	.
COC(=O)COc1ccc(C2NC(=S)NC(C)=C2C(=O)OC)cc1 (stereo unspecified)	-	-	-	-	.	.
CCn1c(=NC(=O)CS(=O)(=O)c2ccccc2)sc2cccc(OC)c21	-	-	-	-	.	.
COc1ccc(CC(=O)Nc2ccc3c(c2)OCCO3)cc1OC	-	-	-	-	.	.
Cc1ccc(NC(=O)CSc2nc3n(n2)C(=O)C(=O)N3)cc1	-	-	-	-	.	.
Cc1ccccc1NCC(=O)N/N=C\c1cc(Br)cc(Cl)c1O	9.2	-	-	-	-	-
CC(=O)c1ccc(NC(=O)CSc2nnc(C34CC5CC(CC(C5)C3)C4)n2C)cc1	6.2	-	-	-	-	-
CC[n+]1c(/C=C2\Sc3ccc(-c4ccccc4)cc3N2CCO)ccc2ccccc21	22	-	-	91	-	-
COc1ccccc1Cc1nnc(C(=O)NC2CCCCCCC2)o1	-	-	-	-	.	.
CCOC(=O)N1CCc2c(sc(NC(=O)/C=C/c3ccc([N+](=O)[O-])cc3)c2C#N)C1	-	-	-	-	.	.
Cc1cc2oc(C(=O)NCCc3ccc(S(N)(=O)=O)cc3)c(C)c2cc1C	10.0	-	-	-	-	-
COc1ccc(C(=O)C[n+]2c(N)n(N)c3ccccc32)cc1	-	-	-	-	.	.
COc1ccc(S(=O)(=O)Nc2cccnc2)cc1I	5.1	-	-	-	-	-
CC(=O)Oc1cccc(C(=O)Nc2nc(C(C)(C)C)cs2)c1	7.3	-	-	-	-	-
SMILES	GPR151 ag	MITF primary	FBW7 act	TEAD-YAP block	GPR151 conf act	GPR119 ag
CCN=C1SC(CC(=O)Nc2sc(C)c(C)c2C(=O)OC)C(=O)N1CC (stereo unspecified)	6.0!	-	-	-	-	-
CC1CCC(C(C)C)C(OC(=O)CSc2cccc[n+]2[O-])C1 (stereo unspecified)	4.9	-	-	-	-	-
CC1=C(C(=O)OC(C)C)C(c2cccc(Br)c2)C2=C(CCCC2=O)N1 (stereo unspecified)	-	-	-	-	.	.
NS(=O)(=O)c1ccccc1NC(=O)c1c(O)c2cccc3c2n(c1=O)CC3	5.2	-	-	-	-	-
CC(C)NC(=O)c1cccc2nc3ccccc3nc12	-	-	-	-	.	.
C=CCc1cccc(/C=C/C(=O)c2c(O)cc(C)oc2=O)c1O	5.9	-	-	-	-	-
COc1ccc(N(CCCN2C(=O)c3cccc4cccc(c34)C2=O)C(=O)c2ccc([N+](=O)[O-])cc2Cl)cc1	12	-	-	-	-	-
CCSc1nc(-c2ccc(OC)cc2)nc2c1Cc1c(CO)cnc(C)c1O2	-	-	-	-	.	.
CC(C)(C)c1csc(NC(=O)c2cc([N+](=O)[O-])ccc2Cl)n1	7.1	-	-	-	-	-
